This is part of a sample that, as a whole, favours compounds with a hit. Of some 83,000 tested, about 20% had one in any assay.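 Activity criterion: percent growth below 10, measured after cells in 96-well plates were exposed to a single compound concentration for 48 hours.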 Unmarked numbers belong to inactive results. Calls of active or inactive are those of the source.
Experiments:
Assay in all cases: NCI-60 one-dose screen, 48 h (100 = growth as untreated, 0 = no growth, -100 = all killed)
BT-549 breast = details: 10 µM unless noted
SW-620 colon = details: 10 µM unless noted
MCF7 breast = details: 10 µM
HCT-116 colon = details: 10 µM unless noted
HCC-2998 colon = details: 10 µM unless noted
KM12 colon = details: 10 µM unless noted
MDA-MB-435 melanoma = details: 10 µM unless noted

Compound | growth (BT-549 breast) | growth (SW-620 colon) | growth (MCF7 breast) | growth (HCT-116 colon) | growth (HCC-2998 colon) | growth (KM12 colon) | growth (MDA-MB-435 melanoma)
CCCCOCc1cc(CN2CCN(C)CC2)c(O)c2ncccc12 | 62% | 45.6% | 27.2% | 19.1% | 57.8% | 40.6% | –
O=c1oc2ccc(Cl)cc2c(=O)n1-c1cc(C(F)(F)F)cc(C(F)(F)F)c1 | – | 6.78% (active) | 2.18% (active) | -12.7% (active) | 5.83% (active) | – | -4.47% (active)
Cc1nc2ccccc2c(/C=C/c2ccccc2)c1C(=O)/C=C/c1ccc(Cl)cc1 | – | 3.99% (active) | 14.2% | -5.14% (active) | 12.4% | 21.4% | -9.81% (active)
O=CCCCC(O)C=O (centres undefined) | 112% | 96.9% | 98.9% | 109% | 105% | 103% | –
COc1ccc(N(C)c2nc(N)nc3sc4c(c23)CCCC4)cc1 | – | 28.7% | 15.2% | 1.18% (active) | 7.08% (active) | 7.2% (active) | -9.59% (active)
COc1ccc(/C=C/C(=O)c2ccc(Nc3nc(NCCO)nc(Nc4ccc(Cl)cc4)n3)cc2)cc1 | 61.3% | 91.1% | 12.9% | 19.8% | 57.2% | 41% | –
Cc1cc(Br)c(N)c(Br)c1 | – | 101% | 92.3% | 82.8% | 90.6% | – | 97.4%
O=C1N=c2ccccc2=C1c1sc(=Nc2ccccc2)n(Nc2ccccc2)c1O | 106% | 108% | 103% | 104% | 116% | 103% | –
O=C1c2ccccc2C(=O)c2c1ccc1[nH]c(CCl)nc21 | – | -23.7% (active) | 6.47% (active) | -6.49% (active) | 65.5% | – | 28.6%
CCOC(=O)c1cnc2ccc(Cl)cc2c1NCCCN(C)C | 31.6% | 14.6% | 7.48% (active) | 12.4% | -13.2% (active) | 17.5% | –
COc1ccc(Br)c(/C=C2\SC(=Nc3ccc(O)cc3)NC2=O)c1 | – | 104% | 70.4% | 98.7% | 109% | 84.2% | 87.2%
Nc1ccc(-c2nn3c(CCC(=O)c4nc5ncccc5[nH]4)nnc3s2)c(O)c1 | – | 90.1% | 84.7% | 86.7% | 69.4% | – | 97.2%
NCCNc1nc2ccc(F)cc2c2c(=O)c3cc(F)ccc3sc12 | – | -73.5% (active) | -15.2% (active) | -87.1% (active) | 14.8% | 17.8% | 13.4%
CC[C@]1(O)C[C@@H]2CN(CCc3c([nH]c4ccccc34)[C@@](C(=O)OC)(c3cc4c(cc3OC)N(C)[C@H]3[C@@](O)(C(=O)OC)[C@H](OC(C)=O)[C@]5(CC)C=CCN6CC[C@]43[C@@H]65)C2)C1 | – | 22.7% | 10.6% | 7.92% (active) | 0.153% (active) | – | -38% (active)
CCOC(=O)c1cc2c(n1Cc1ccccc1OC)-c1oncc1CCC2 | 54.9% | 23.8% | 14% | 29.5% | 53.6% | 41.9% | –
CCOc1c(Br)cc(C2C(C(=O)OC)=CN(C)C=C2C(=O)OC)cc1OC | 78.1% | 58% | 35.9% | 59% | -77.5% (active) | 61.9% | –
O=C(Nc1ccc(Br)cc1F)c1cc(F)ccc1O | – | 10.2% | 3.43% (active) | 2.34% (active) | 17.8% | – | -1.29% (active)
COc1c(B(O)O)cccc1-c1nc2ccc3n[nH]c(F)c3c2c2c1CCCC2 | 5.08% (active) | 59.7% | 61.5% | 43.9% | 116% | 40.7% | –
Nc1nc(N)c2c(n1)NC1(C=C(O)c3ccccc31)C1=C(N2)c2ccccc2C1=O (centres undefined) | 112% | 99.4% | 97.1% | 101% | 109% | 109% | –
CCOc1cc2c(cc1OCC)C(c1cc(C)c(O)c(C)c1)NCC2 (centres undefined) | – | 100% | 89.1% | 94.2% | 103% | 103% | 97.5%
c1ccc(-c2ccc(-c3nc4ccccc4[nH]3)cc2)cc1 | 94.2% | 101% | 76.3% | 74.1% | 88.3% | 84.6% | –
COc1cc2nc(NC3CCC3)nc(NC3CCN(C(C)C)CC3)c2cc1OC | – | 38.7% | 29.5% | 48.1% | 22.7% | 62.9% | -48% (active)
O=C(Nc1ccc(I)cc1F)c1cc(F)ccc1O | – | 7.82% (active) | 0.117% (active) | -6.74% (active) | 8.95% (active) | -11.4% (active) | -5.16% (active)

Compound | growth (BT-549 breast) | growth (SW-620 colon) | growth (MCF7 breast) | growth (HCT-116 colon) | growth (HCC-2998 colon) | growth (KM12 colon) | growth (MDA-MB-435 melanoma)
O=C(Nc1ccc(Cl)cc1F)c1cc(F)ccc1O | – | 9.96% (active) | 3.15% (active) | 3.99% (active) | 11.7% | 0.993% (active) | 0.146% (active)
Nc1n[nH]c2ccc([C@@H]3Nc4ccc5[nH]ncc5c4[C@H]4[C@H]5CCC(C5)[C@H]43)cc12 | – | 22.2% | 18.7% | 9.49% (active) | 26.2% | 11.5% | -7.49% (active)
COc1ccc(/C=C2\NC(=O)NC2=O)cc1O | 94.1% | 109% | 100% | 89.3% | 107% | 102% | –
COc1ccc(/C=C2\SC(=Nc3ccccc3)NC2=O)cc1 | -72.2% (active) | -74.2% (active) | -85% (active) | -82.2% (active) | -87.5% (active) | -89.6% (active) | –
Cc1ccccc1CNC(=O)C1CN(c2ccc(Cl)cc2)N(c2ccc(Cl)cc2)C1=O (centres undefined) | – | 81.9% | 74.1% | 83.8% | 100% | 87.2% | 35.9%
O=Cc1c(OCc2cnnn2CC(=O)Nc2ccc(Br)cc2)ccc2ccccc12 | – | 91.3% | 84.1% | 101% | 94.3% | – | 102%
O=C1C(Cl)=C(NCc2ccco2)C(=O)c2ccccc21 | – | 99.7% | 22% | 80.5% | 97.9% | 62.6% | -38.4% (active)
O=c1oc2ccc(-c3ccc(F)cc3F)cc2c(=O)n1-c1ccc(Cl)c(C(F)(F)F)c1 | – | 14.6% | 7.27% (active) | 6.47% (active) | 25.6% | – | 7.88% (active)
CCCCNc1nc(NC(C)(C)C)nc(NC(C)(C)C)n1 | 79.9% | 52.3% | 56% | 30.8% | 74.3% | 63.8% | –
Nc1cccc(Nc2cc(S(=O)(=O)O)c(N)c3c2C(=O)c2ccccc2C3=O)c1 | – | 104% | – | 108% | 120% | 105% | 109%
Cc1ccc(F)cc1NC(=O)c1cc(Cl)ccc1Nc1ccccc1 | – | 57.5% | 29.7% | 30.9% | 28.2% | 37.1% | 59.5%
COc1ccc2sc(N(Cc3cccnc3)C(=O)c3ccc(C#N)cc3)nc2c1 | – | 90.6% | 87% | 58.2% | 82.6% | 75.8% | 66.5%
Nc1ccc(-n2c(=O)oc3ccc(Cl)cc3c2=O)c(Cl)c1 | – | 5.14% (active) | 4.1% (active) | -4.7% (active) | 10.2% | -33.7% (active) | –
O=c1oc2ccc(F)cc2c(=O)n1-c1ccc(F)cc1F | – | 31.7% | 24.8% | 24.4% | 22.8% | 12.6% | 11.7%
COc1cc(C(=O)NN=C2c3ccccc3-c3ccccc32)cc(OC)c1OC | – | 19.5% | 11.9% | 20.4% | 77.9% | 29.3% | -22.6% (active)
Cc1ccc(NC2=CC(=O)C(=O)c3ccccc32)c(C)c1 | – | 34.9% | – | -6.25% (active) | 29.1% | 46.4% | –
O=c1c2cc(F)cc(Cl)c2sc2c(Cl)nc3ccccc3c12 | – | 97.7% | 77.1% | 104% | 104% | 101% | –
COc1ccc2sc3c(NCCCN)nc4ccccc4c3c(=O)c2c1 | – | -75% (active) | -74.2% (active) | -84.1% (active) | -67.1% (active) | – | –
O=c1oc2ccc(Cl)cc2c(=O)n1-c1ccc(I)cc1F | – | 7.19% (active) | 3.96% (active) | 2% (active) | 16.2% | -18.3% (active) | -6.3% (active)
O=c1oc2ccc(Br)cc2c(=O)n1-c1ccc(Cl)cc1F | – | 9.75% (active) | 3.69% (active) | 1.83% (active) | 22.7% | -14.7% (active) | -8.83% (active)
COc1ccc(C2C3=C(COC3=O)N(CCO)c3cc4c(cc32)OCCO4)cc1 (centres undefined) | – | 55.2% | – | 77.2% | 76.5% | 49% | 1.1% (active)
O=C1c2cc(Br)ccc2Oc2cc([N+](=O)[O-])ccc2N1c1ccc(I)cc1F | – | 94.2% | 97.1% | 87.5% | 102% | 100% | 102%
